Article PMC11062922 (Nature Chemical Biology, 2023)
Where two headings read alike, the source gives them in different places.

Tests used:
Design in all cases: species or system human, MV4-11 + K-562 + COLO205 + SK-N-BE2 + OVCAR-8
ADCK1 = conditions: read-out: apparent Kd, n = 1
ABL2 = conditions: read-out: apparent Kd, n = 1
ATM = conditions: read-out: apparent Kd, compound concentrations: 100 nM and 1000 nM (sheet 'Samples'), n = 1
HCK = conditions: read-out: apparent Kd, compound concentrations: 100 nM and 1000 nM (sheet 'Samples'), n = 1
PIK3CD = conditions: read-out: apparent Kd, compound concentrations: 100 nM and 1000 nM (sheet 'Samples'), n = 1
PTK6 = conditions: read-out: apparent Kd; compound concentrations: 100 nM and 1000 nM (sheet 'Samples'), CATDS: 2.16089189660327E-2; n = 1
SRC = conditions: read-out: apparent Kd, n = 1
RIOK2 = conditions: read-out: apparent Kd, n = 1
MAPK8 = conditions: read-out: apparent Kd, n = 1
CSNK1A1 = conditions: read-out: apparent Kd, compound concentrations: 100 nM and 1000 nM (sheet 'Samples'), n = 1
PRKX = conditions: read-out: apparent Kd, compound concentrations: 100 nM and 1000 nM (sheet 'Samples'), n = 1
ROCK2 = conditions: read-out: apparent Kd, compound concentrations: 100 nM and 1000 nM (sheet 'Samples'), n = 1
CDK17 = conditions: read-out: apparent Kd, compound concentrations: 100 nM and 1000 nM (sheet 'Samples'), n = 1
CSNK1E = conditions: read-out: apparent Kd; compound concentrations: 100 nM and 1000 nM (sheet 'Samples'), CATDS: 1.0000373505011199E-2; n = 1
PHKG2 = conditions: read-out: apparent Kd, n = 1
RPS6KA4 = conditions: read-out: apparent Kd; compound concentrations: 100 nM and 1000 nM (sheet 'Samples'), CATDS: 8.4573730907670092E-3; n = 1
STK3 = conditions: read-out: apparent Kd, compound concentrations: 100 nM and 1000 nM (sheet 'Samples'), n = 1
TNIK = conditions: read-out: apparent Kd; compound concentrations: 100 nM and 1000 nM (sheet 'Samples'), CATDS: 6.517178775647E-3; n = 1
YES1 = conditions: read-out: apparent Kd, n = 1
[1] = compound concentrations:100 nM and 1000 nM (sheet 'Samples')

Cc1cc(-c2ccnc(Nc3cccc(C#N)c3)n2)cc(C)c1O [GSK1440913A]
potency estimated from few doses (ADCK1; compound concentrations: 100 nM and 1000 nM (sheet 'Samples'), CATDS: 7.9755280277017199E-2): 1350 nM

Cc1ccccc1-n1ncc(C(=O)c2ccccc2)c1N [RO1151248-000]
potency estimated from few doses (ABL2; compound concentrations: 100 nM and 1000 nM (sheet 'Samples'), CATDS: 2.8713823072650399E-2): 630 nM
potency estimated from few doses (ATM; CATDS: 4.4938913040114402E-2): 302 nM
potency estimated from few doses (HCK; CATDS: 1.9651331650111199E-2): 1480 nM
potency estimated from few doses (PIK3CD; CATDS: 6.44780865676087E-2): 184 nM
potency estimated from few doses (PTK6): 1160 nM
potency estimated from few doses (SRC; compound concentrations: 100 nM and 1000 nM (sheet 'Samples'), CATDS: 2.0715769219535499E-2): 1290 nM

COC(=O)c1cccc(NC(=O)NC2CCN(c3ccnc(Nc4cc(OC)c(OC)c(OC)c4)n3)C2)c1 (stereo not drawn) [GSK1379767A]
potency estimated from few doses (PIK3CD; CATDS: 0.49933192218353101): 112 nM
potency estimated from few doses (RIOK2; compound concentrations: 100 nM and 1000 nM (sheet 'Samples'), CATDS: 9.3299595876540298E-2): 2110 nM

CC(C)Oc1ccc2c(-c3ccnc(Nc4ccc(N5CCN(C)CC5)cc4)n3)cnn2n1 [GW696155X]
potency estimated from few doses (ADCK1; [1]): 44.9 nM
potency estimated from few doses (MAPK8; [1]): 352 nM

NCC(NC(=O)c1cc(-c2cn[nH]c2)c(-c2ccnc3[nH]ccc23)s1)c1ccccc1.NCC(NC(=O)c1cc(-c2cn[nH]c2)c(-c2ccnc3[nH]ccc23)s1)c1ccccc1.O=C(O)C(F)(F)F.O=C(O)C(F)(F)F (stereo not drawn) [GSK1325775A]
potency estimated from few doses (CSNK1A1; CATDS: 3.28567634973949E-2): 1500 nM
potency estimated from few doses (PRKX; CATDS: 4.4311971030028298E-2): 641 nM
potency estimated from few doses (ROCK2; CATDS: 0.17011597804612999): 47.4 nM

O=C(O)C(F)(F)F.O=C(O)C(F)(F)F.O=c1[nH]ccc2nc(N[C@@H]3CCCNC3)nc(Nc3ccc(S(=O)(=O)N4CCOCC4)cc3)c12.O=c1[nH]ccc2nc(N[C@@H]3CCCNC3)nc(Nc3ccc(S(=O)(=O)N4CCOCC4)cc3)c12 [GSK2177277A]
potency estimated from few doses (CDK17; CATDS: 6.5557639532583699E-3): 1380 nM
potency estimated from few doses (CSNK1A1; CATDS: 1.2484395279946501E-2): 150 nM
potency estimated from few doses (CSNK1E): 274 nM
potency estimated from few doses (HCK; CATDS: 6.5481840851314196E-3): 1390 nM
potency estimated from few doses (PHKG2; compound concentrations: 100 nM and 1000 nM (sheet 'Samples'), CATDS: 8.6754793941291007E-3): 430 nM
potency estimated from few doses (PRKX; CATDS: 7.1625839917235003E-3): 897 nM
potency estimated from few doses (RIOK2; compound concentrations: 100 nM and 1000 nM (sheet 'Samples'), CATDS: 6.0080792942577401E-3): 2350 nM
potency estimated from few doses (ROCK2; CATDS: 8.2952674328971108E-3): 503 nM
potency estimated from few doses (RPS6KA4): 470 nM
potency estimated from few doses (STK3; CATDS: 4.2815354509816599E-2): 14.4 nM
potency estimated from few doses (TNIK): 1420 nM

COc1cc(Nc2nccc(N3CCC(NC(=O)c4cccc(NC(C)=O)c4)C3)n2)cc(OC)c1OC (stereo not drawn) [GSK1379754A]
potency estimated from few doses (ADCK1; compound concentrations: 100 nM and 1000 nM (sheet 'Samples'), CATDS: 8.2961514797517094E-2): 1820 nM

CC(=O)N[C@@H](Cc1ccc(OP(=O)(O)O)cc1)C(=O)N[C@H]1CCC(=O)N2CCC[C@@H](C(=O)NCc3ccc(Cl)cc3)N2C1=O [RO0325308-000]
potency estimated from few doses (ABL2; [1]): 60.3 nM
potency estimated from few doses (PHKG2; [1]): 1880 nM
potency estimated from few doses (RIOK2; [1]): 141 nM
potency estimated from few doses (SRC; [1]): 1040 nM
potency estimated from few doses (YES1; [1]): 1030 nM

NC(=O)c1cc(-c2ccccc2)cc2c(C3CCNCC3)c[nH]c12 [GSK301362A]
potency estimated from few doses (ADCK1; [1]): 1520 nM

Cc1n[nH]c2cc(Nc3ccnc(Nc4cccc(CN5CCOCC5)c4)n3)ccc12 [GW682569X]
potency estimated from few doses (ADCK1; compound concentrations: 100 nM and 1000 nM (sheet 'Samples'), CATDS: 0.121280285214534): 760 nM
potency estimated from few doses (MAPK8; compound concentrations: 100 nM and 1000 nM (sheet 'Samples'), CATDS: 8.8519756402374403E-2): 1870 nM
potency estimated from few doses (PIK3CD; CATDS: 0.35370860335397603): 121 nM

CCn1c(-c2cccnc2O)nc2cnccc21 [SB-736715]
potency estimated from few doses (ATM; CATDS: 6.3051453748071404E-2): 146 nM
potency estimated from few doses (CDK17; CATDS: 1.55525424836102E-2): 1200 nM
potency estimated from few doses (CSNK1A1; CATDS: 1.24384070369575E-2): 1990 nM
potency estimated from few doses (HCK; CATDS: 1.6731376225889199E-2): 1040 nM
potency estimated from few doses (MAPK8; compound concentrations: 100 nM and 1000 nM (sheet 'Samples'), CATDS: 1.2937412229939001E-2): 1800 nM
potency estimated from few doses (PHKG2; compound concentrations: 100 nM and 1000 nM (sheet 'Samples'), CATDS: 1.25059866085428E-2): 1960 nM
potency estimated from few doses (PIK3CD; CATDS: 9.8292238183885799E-2): 84.5 nM
potency estimated from few doses (SRC; compound concentrations: 100 nM and 1000 nM (sheet 'Samples'), CATDS: 1.60653948835471E-2): 1130 nM
potency estimated from few doses (STK3; CATDS: 1.16838495849846E-2): 2360 nM
potency estimated from few doses (YES1; compound concentrations: 100 nM and 1000 nM (sheet 'Samples'), CATDS: 1.8559890598855499E-2): 859 nM
